# Assay outcomes: PubChem BioAssay, several laboratories
# Arbovirus inh = antivirals against arbovirus infection, primary screen, cell-based, full library, 10K replicate subset; arbovirus infection cell-based antiviral screen; inhibition, % at 10 µM; 0.37% of 200,000 active; in the data active means inhibition above about 30%
# WT yeast gro inh = growth inhibition of WT strain, primary screen, mitochondrial fusion inhibitor project, WT and mutant strains, chemical genetic. mitochondrial fusion phenotypic screen. inhibition, % at 10 µM. 2.1% of 190,000 active; in the data active means inhibition above about 58%; tested in S. cerevisiae
# Lmaj promast = Leishmania major promastigote growth inhibition, primary screen; AID 1063, 2008; Leishmania major promastigotes, resazurin fluorescence viability; inhibition, % at 10 µM; 9% of 200,000 active; in the data active means inhibition above about 50%;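 further: promastigotes grown with compound for 44 hours at 28 °C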
# CHOP inhibitor = inhibitors of CHOP promoter induction, primary screen, cell-based, unfolded protein response, luciferase reporter; CHO-K1 CHOP-promoter luciferase, tunicamycin-induced, 15-18 h; inhibition, % at 10 µM; 3.8% of 220,000 active;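 active means compounds that reduced the stress-induced luciferase reporter signal by more than about 70% of percent inhibition, limit read from the data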;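 further: 0% = tunicamycin plus vehicle and 100% = wells without tunicamycin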
# * = called active by the depositor; nt = not tested or not shown. The list is not random: actives were taken first. Their share in the collection is about 12%.
SMILES,Arbovirus inh,WT yeast gro inh,Lmaj promast,CHOP inhibitor
CCOC(=O)c1noc(C)c1C(=O)Nc1nc(C)cc(C)n1,4,-12,-5,-13
Cc1sc(NC(=O)CSc2nnc(C(C)C)n2C)c(C#N)c1C,8,-7,0,15
CN(C)c1ccc(N/C(N)=N/c2nc(C(F)(F)F)cc(C(F)(F)F)n2)cc1,3,0,20,85*
CNCC(O)COc1cccc(OC)c1 (centres undefined),5,-10,-3,-25
O=C(Nc1nccs1)c1c(O)c2cccc3c2n(c1=O)CCC3,-2,26,96*,108*
CC(=O)Nc1ccc2c(CSc3nnc(N)s3)cc(=O)oc2c1,nt,nt,nt,5
CCOC(=O)N1CCN(C(=S)Nc2ccc3nc(N4CCN(CC)CC4)cc(C)c3c2)CC1,-19,1,72*,18
CCCCc1ccc(-c2nc(NC(=O)C3C4CCC(O4)C3C(=O)O)sc2C)cc1 (centres undefined),-14,88*,-5,25
c1ccc(CN2CCN(CCOCCOc3ccc4c(c3)CCC4)CC2)cc1,-3,8,-2,13
COc1ccc(C(C[N+](=O)[O-])c2c(C)cc3ccccn23)cc1 (centres undefined),-3,3,99*,-35
O=C(CNc1ccccc1)N/N=C/c1c[nH]c2ccccc12,6,-1,-2,26
OCCC1CN(Cc2nc3c(s2)CCCC3)CCN1CCc1ccccc1 (centres undefined),2,6,76*,19
C/C(=N\Nc1ccc([N+](=O)[O-])cc1)c1cccc(N)c1,-14,12,61*,55
COc1ccc(CCNC(=S)NC2CCN(Cc3ccccc3)CC2)cc1OC,5,3,3,11
O=C(CN1C(=O)COc2ccccc21)NCCN1CCC(Cc2ccccc2)CC1,0,7,67*,23
Cc1cc(N)ccc1N1CCCC1,-10,13,58*,9
O=c1oc2cc(Br)ccc2n1CSC1=NCCS1,-26,12,12,71*
CN(Cc1ccccc1)C(=O)COc1ccc(Br)cc1Cl,nt,nt,nt,15
COC(=O)c1cn(NC(=O)c2cnccn2)c(=O)c2ccccc12,-21,31,-8,30
O=C(NCc1ccco1)C1CCN(Cc2ccc(F)cc2)CC1,-14,-4,91*,15
CC(NC(=O)COC(=O)c1cc(NS(=O)(=O)c2ccc(Cl)c([N+](=O)[O-])c2)ccc1O)C1CC2CCC1C2 (centres undefined),-31,-6,-9,6
S=C(NCCC1=CCCCC1)Nc1ccc(Cl)cc1,7,-19,3,81*
COc1cc(/C=C(/C#N)C(=O)Nc2ccccc2)c(Br)cc1OCc1ccc(C(=O)O)cc1,nt,nt,nt,80*
CSCC[C@H](NC(=O)c1cccc([N+](=O)[O-])c1C)c1nc2ccccc2[nH]1,-6,-18,2,5
CCCN1CCN(c2ccc(S(N)(=O)=O)cc2[N+](=O)[O-])CC1,7,-8,-6,13
SMILES,Arbovirus inh,WT yeast gro inh,Lmaj promast,CHOP inhibitor
COc1ccc(N2CCN(C(=O)Cn3c(=O)[nH]c4ccsc4c3=O)CC2)cc1,9,12,23,-3
O=S(=O)(c1ccccc1)N(CC(O)COc1ccccc1)c1ccccc1 (centres undefined),nt,nt,nt,19
COc1cccc(C(c2sc3nc(C)nn3c2O)N2CCC3(CC2)OCCO3)c1 (centres undefined),-1,-6,-5,3
COc1ccc(-c2cn3cccnc3n2)cc1NC(=O)c1cccs1,4,12,97*,0
O=C(Cc1coc2ccc3ccccc3c12)Nc1nnc(C2CC2)s1,0,-1,-2,10
COc1ccc(-c2nn3c(-c4ccccc4)nnc3s2)cc1,-19,21,-4,60
CCCCCCn1c(=O)[nH]c2c(c1=O)CCC2,nt,nt,nt,-1
CCOP(=O)(OCC)c1nc(-c2ccc(C)cc2)oc1NCc1ccccc1,-8,-3,79*,8
NC(N)=Nc1nc(-c2ccccc2)c2cc(F)ccc2n1,-32,28,100*,7
CCCOc1ccc(-c2nnc(-c3ccco3)o2)cc1,0,-2,-8,15
O=C(O)Cc1ccc(NC(=S)Nc2ccc(Br)cc2Cl)cc1,nt,nt,nt,6
CC(C)(C)c1ccccc1OCCOCCNCc1ccccc1,-24,45,96*,57
COc1ccc(OC)c(Nc2nc(-c3sc(NC(=O)CC(C)C)nc3C)cs2)c1,-20,3,81*,41
O=C(CNC(=O)c1ccccc1Br)N/N=C/c1cc(Br)ccc1O,-24,-3,58*,59
